These results are taken from PMC11574364.

Holding throughout (test): protein domain microarray probed with biotinylated miRNA; Domain array: 20 mM Tris-HCl pH 7.4, 200 mM KCl, 0.2 mM EDTA, 0.05% NP40, 2 ug/ul heparin, overnight 4 C. ORF array: PBS pH 7.0 with RNase inhibitor, 100 ng RNA; high values mean tight binding
What all share (settings): ssRNA

Test [1] deals with T1, RBM19(5-6) (Homo sapiens, UniProt Q9Y4C8).
T1 sequence: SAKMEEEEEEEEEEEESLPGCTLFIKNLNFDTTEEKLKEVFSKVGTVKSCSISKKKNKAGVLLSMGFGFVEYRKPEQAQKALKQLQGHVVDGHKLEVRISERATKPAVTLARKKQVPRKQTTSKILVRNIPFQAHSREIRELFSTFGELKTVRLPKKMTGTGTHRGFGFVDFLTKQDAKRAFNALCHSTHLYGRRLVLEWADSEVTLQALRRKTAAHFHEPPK

Test [2] deals with T2, SSB (Homo sapiens, UniProt P05455).
T2 sequence: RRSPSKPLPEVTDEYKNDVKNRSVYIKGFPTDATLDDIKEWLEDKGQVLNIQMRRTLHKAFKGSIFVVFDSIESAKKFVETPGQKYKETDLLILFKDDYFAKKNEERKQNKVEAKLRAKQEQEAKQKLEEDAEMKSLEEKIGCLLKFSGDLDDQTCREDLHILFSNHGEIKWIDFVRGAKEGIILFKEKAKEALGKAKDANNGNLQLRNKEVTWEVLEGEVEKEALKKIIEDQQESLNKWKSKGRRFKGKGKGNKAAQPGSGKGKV

The target in test [3] is SAFB2 (Homo sapiens, UniProt Q14151).
Chain of SAFB2 (Q14151 380-500): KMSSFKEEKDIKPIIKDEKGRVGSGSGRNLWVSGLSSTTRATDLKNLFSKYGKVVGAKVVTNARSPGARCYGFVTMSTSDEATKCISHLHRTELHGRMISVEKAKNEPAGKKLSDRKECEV
Test [4] concerns the target T3, RBM28(3-4) (Homo sapiens, UniProt Q9NW13).
T3 sequence: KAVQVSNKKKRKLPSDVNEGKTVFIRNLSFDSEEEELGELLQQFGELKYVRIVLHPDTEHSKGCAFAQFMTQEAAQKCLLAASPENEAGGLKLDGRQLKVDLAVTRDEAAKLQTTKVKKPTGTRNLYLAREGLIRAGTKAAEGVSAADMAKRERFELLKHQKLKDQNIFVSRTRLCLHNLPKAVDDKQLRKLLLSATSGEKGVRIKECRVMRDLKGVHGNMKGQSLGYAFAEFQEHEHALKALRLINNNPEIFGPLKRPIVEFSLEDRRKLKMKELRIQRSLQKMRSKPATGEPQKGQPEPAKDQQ

The target in test [5] is T4, RBM42 (Homo sapiens, UniProt Q9BTD8).
T4 sequence: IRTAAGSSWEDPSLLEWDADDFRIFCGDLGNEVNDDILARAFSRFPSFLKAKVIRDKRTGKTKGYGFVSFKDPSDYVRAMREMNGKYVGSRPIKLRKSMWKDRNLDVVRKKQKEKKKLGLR

The target in test [6] is T5, RBM48 (Homo sapiens, UniProt Q5RL73).
T5 sequence: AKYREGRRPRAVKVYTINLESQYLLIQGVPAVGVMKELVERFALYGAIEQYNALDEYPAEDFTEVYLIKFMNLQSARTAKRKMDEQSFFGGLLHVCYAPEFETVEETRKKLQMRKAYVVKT

The target of test [7] is T6, Kanadaptin (Homo sapiens, UniProt Q9BWU0).
T6 sequence: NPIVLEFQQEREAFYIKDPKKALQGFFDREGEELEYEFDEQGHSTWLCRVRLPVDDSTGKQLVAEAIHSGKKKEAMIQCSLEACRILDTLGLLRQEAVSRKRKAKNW

The target in test [8] is ROD1(1-2) (Homo sapiens, UniProt O95758).
Chain of ROD1(1-2) (O95758 40-280): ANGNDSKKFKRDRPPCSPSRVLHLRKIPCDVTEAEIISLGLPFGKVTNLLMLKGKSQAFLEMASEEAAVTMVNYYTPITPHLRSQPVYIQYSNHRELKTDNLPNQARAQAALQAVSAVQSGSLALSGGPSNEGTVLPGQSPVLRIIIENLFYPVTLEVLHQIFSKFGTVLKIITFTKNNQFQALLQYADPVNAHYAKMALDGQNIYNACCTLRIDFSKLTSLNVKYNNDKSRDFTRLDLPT
For test [9], the target named is T7, RBM9 (Homo sapiens, UniProt O43251).
T7 sequence: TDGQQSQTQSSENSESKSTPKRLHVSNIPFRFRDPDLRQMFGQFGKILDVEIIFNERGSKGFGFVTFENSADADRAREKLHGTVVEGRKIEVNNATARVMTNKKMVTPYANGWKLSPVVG

The target of test [10] is T8, NOVA1(1-2) (Homo sapiens, UniProt P51513).
T8 chain: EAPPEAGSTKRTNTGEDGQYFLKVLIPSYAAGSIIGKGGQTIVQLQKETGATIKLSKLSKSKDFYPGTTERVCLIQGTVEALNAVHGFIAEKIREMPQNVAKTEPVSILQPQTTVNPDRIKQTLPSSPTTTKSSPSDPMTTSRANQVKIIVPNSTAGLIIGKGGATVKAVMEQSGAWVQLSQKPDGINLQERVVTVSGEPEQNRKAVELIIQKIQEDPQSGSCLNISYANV

For the sequence UGAGGUAGUAGGUUGUGUGGUU, the binding signal in [1] turned out to be 318.4 ± 2.5 fluorescence intensity; in [2] it was 686 ± 34.9 fluorescence intensity; in [3], 826.5 ± 2.57 fluorescence intensity; in test [4], 135 ± 19.4 fluorescence intensity; in [5] it was 613 ± 9.75 fluorescence intensity; in [6] it was 128 ± 27.9 fluorescence intensity. Moreover, the binding signal in test [7] came out at 62.8 ± 3.11 fluorescence intensity; in [8] it was 562 ± 23.1 fluorescence intensity; in test [9], 1610 ± 18 fluorescence intensity; in test [10], 134 ± 4.86 fluorescence intensity.

Turning to AGAGGUAGUAGGUUGCAUAGUU, the binding signal in [1] worked out at 122 ± 10.5 fluorescence intensity; in test [2], 587.4 ± 5.08 fluorescence intensity; in [3], 328.4 ± 1.94 fluorescence intensity; in test [4], 54.1 ± 1.09 fluorescence intensity; in test [5], 231 ± 13.5 fluorescence intensity; in test [6], 90.1 ± 12.4 fluorescence intensity. For the same sequence, the binding signal stood at 33.9 ± 1.02 fluorescence intensity in [7], 339 ± 66.7 fluorescence intensity in test [8], 2720 ± 95.4 fluorescence intensity in test [9] and 318 ± 18.7 fluorescence intensity in test [10].

Turning to UAGCUUAUCAGACUGAUGUUGA, the binding signal in test [1] is 23.1 ± 1.03 fluorescence intensity; in [2], 22.6 ± 3.15 fluorescence intensity; in test [3], 54.58 ± 0.247 fluorescence intensity; in [5], 21 ± 0.962 fluorescence intensity; in [9] it was 916 ± 20.1 fluorescence intensity.

As to UGAGGUAGUAGGUUGUAUGGUU, the binding signal in test [1] was 231.1 ± 1.89 fluorescence intensity; in test [2], 770 ± 38.1 fluorescence intensity; in test [3], 488.9 ± 0.622 fluorescence intensity; in test [4] it was 77 ± 4.09 fluorescence intensity; in test [5] it was 362 ± 5.61 fluorescence intensity; in test [6] it was 94.7 ± 35.8 fluorescence intensity. For the same sequence, the binding signal was found to be 47.3 ± 6.22 fluorescence intensity in test [7], 367 ± 26.4 fluorescence intensity in [8], 1940 ± 112 fluorescence intensity in test [9] and 90.1 ± 7.43 fluorescence intensity in test [10].

Take CAGUGCAAUGAUGAAAGGGCAU: the binding signal in test [1] was found to be 110 ± 1.73 fluorescence intensity; in [2], 324 ± 18.3 fluorescence intensity; in test [3], 298 ± 17.8 fluorescence intensity; in test [4] it was 25.9 ± 2.84 fluorescence intensity; in test [5], 187 ± 2.13 fluorescence intensity; in test [6], 51.01 ± 0.233 fluorescence intensity. Besides, the binding signal worked out at 116 ± 66.5 fluorescence intensity in test [8], 1850 ± 25.3 fluorescence intensity in test [9] and 260.9 ± 1.94 fluorescence intensity in test [10].

UGAGGUAGUAGGUUGUAUAGUU: the binding signal in [1] was determined as 39.6 ± 0.516 fluorescence intensity; in test [2] it was 76.1 ± 6.81 fluorescence intensity; in test [3], 130 ± 21.8 fluorescence intensity; in [5] it was 57.7 ± 4.36 fluorescence intensity; in test [8], 49.2 ± 4.26 fluorescence intensity; in test [9], 693 ± 16.3 fluorescence intensity. The sequence also showed a binding signal in test [10] of 27.6 ± 0.799 fluorescence intensity.
